Screening results deposited in PubChem BioAssay by National Center for Advancing Translational Sciences (NCATS).
NS1 function inh = inhibitors of influenza NS1 protein function | Potency, µM (series often up to 46.1 µM) | 270,000 tested, 0.4% active | AID 2326; calls by dose curve; further: actives are rising curves; nearly all actives have a fitted effect of over 50% in size
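In this qHTS, NS1 from influenza A is expressed in budding yeast, where it slows growth. Cells are switched from glucose to 2% galactose medium (pH 6.0, -URA), treated with compound, and growth recovery is read at OD600.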
Pf growth 48h = P. falciparum growth inhibition at 48 hours (one generation). P. falciparum luciferase growth in erythrocytes, 48 h. 310,000 tested, 5.9% active. Potency, µM (titrated, usually from 28.7 µM), usual class: inhibitors
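Here the parasites carry a stable luciferase gene and grow inside erythrocytes in Albumax-based RPMI medium with compound for one erythrocytic cycle. Activity is scored as loss of luminescent signal.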
CHX counter = counter-screen hit for Shiga toxin inhibitors, cycloheximide; cell reporter, cycloheximide protein synthesis inhibition counterscreen; max response, %; 300,000 tested, 12% active; in the data active means max response mostly above about 13%, no sharp cut-off; inactive means mostly below about 14%; further: read at 38.3 µM for the half of the compounds with a filed dose
Shiga toxin inh = inhibitors of Shiga toxin in Vero cells; Vero cells, Shiga toxin protein synthesis inhibition reporter; inhibition, % at 38.7 µM; 290,000 tested, 9.2% active; AID 2315; in the data active means inhibition mostly above about 28%, no sharp cut-off; inactive means mostly below about 43%
Pf growth 96h = P. falciparum growth inhibition at 96 hour, primary screen for plastid delayed-death inhibitors. 320,000 tested, 6.9% active. P. falciparum luciferase reporter growth, 96 h. Potency, µM (titrated, usually from 28.7 µM), most hits filed as inhibitors
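Erythrocytes infected with luciferase-expressing P. falciparum were dispensed at 2% hematocrit and 0.05% parasitemia (final), then incubated with compounds 96 hours at 37 C in 5% CO2. Luminescence after detection reagent addition reported growth.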
A number is an active result; n = inactive; u = inconclusive; x = not tested or not shown. A selection: hits, their analogues and other compounds. The true share with any hit is near 21%. Unless noted, the call rests on the fitted dose curve; in most records, active means well fitted inhibition curve with a large enough effect; inconclusive means small, poorly fitted or top-dose-only effect, or another doubt; inactive means no such curve, though single readings can be large or run the other way.

SMILES	NS1 function inh	Pf growth 48h	CHX counter	Shiga toxin inh	Pf growth 96h
COc1ccc(/C=C/C(=O)NCCc2nc3ccccc3[nH]2)cc1	n	u	16	n	u
Cc1ccc(Cn2c(Cc3ccccc3)nc3ccccc32)cc1	n	n	n	n	n
O=C(NCC(=O)N1CCN(Cc2c(F)cccc2Cl)CC1)c1cccc(Cl)c1	x	n	x	x	n
COc1ccc(CCN(/C=C2\Sc3ccccc3C2=O)C(C)=O)cc1OC	n	n	42	n	n
Cc1ccc(NC(=O)CC2CCCC2)c(Br)c1	n	n	42	93	n
C/C=C/c1ccc(OCCn2cncn2)c(OC)c1	n	n	n	n	n
O=C1OC(c2ccc(Cl)cc2)/C(=C(/O)c2ccccc2)C1=O (centres undefined)	n	n	37	65	n
COc1ccc(CN(C)Cc2cc(=O)oc3cc(C)c(C(C)C)cc23)cc1OC	n	u	n	n	u
Cc1ccc(NC(=O)c2sc3nc4c(c(-c5ccco5)c3c2N)CCC4)cc1	u	u	n	n	2.3µM
C[C@H](NC(=O)c1ccccc1)C(=O)N1CCN(c2ccccc2)CC1	n	n	n	n	n
COc1ccc(S(=O)(=O)N2CCOCC2)cc1NC(=O)c1ccncc1	x	n	x	x	u
CCOC(=O)C1CCN(S(=O)(=O)c2c[nH]c(=O)[nH]c2=O)CC1	x	n	x	x	n
CCC(=O)Nc1ccc(C(=O)CSc2nnc(-c3ccc(NS(=O)(=O)CC)cc3)o2)cc1OC	n	n	n	n	n
Nn1c(SCC(=O)Nc2nccs2)nnc1C1CC1	n	n	n	n	n
CCOc1ccc2ccccc2c1C1NC(=S)N(C)C(C)=C1C(=O)OC (centres undefined)	n	u	n	n	3.3µM
Cc1nn(CC(=O)N2CCC(C)CC2)c(=O)c2nn(-c3ccccc3)c(C)c12	n	n	n	n	u
CC(C)(C)n1ncc2c(=O)n(CC(=O)Nc3ccc4c(c3)OCO4)cnc21	n	n	n	n	u
COCCN(CCOC)C(=O)COC(=O)c1ccc(Cl)c(S(=O)(=O)N(C)c2ccccc2)c1	x	n	n	n	u
Cc1onc(-c2ccccc2Cl)c1C(=O)N1CCN(S(=O)(=O)c2ccc(F)c(F)c2)CC1	n	n	n	n	u
Cc1cc(C(F)(F)F)n2nc(-c3sccc3-n3cccc3)cc2n1	n	n	n	n	u
CC(C)c1nn2c(=O)cc(O)nc2s1	n	n	n	n	u
C/C(Cn1nnc([N+](=O)[O-])n1)=N\NC(=O)c1ccc(C)cc1	n	u	43.4	81.8	u
COc1ccc(NC(=O)/C(C#N)=C/c2cc(C)n(-c3ccc(N4CCOCC4)c([N+](=O)[O-])c3)c2C)cc1	n	u	n	n	u
O=C(Nc1ncc(Cc2ccccc2)s1)C1=NCCN1	n	n	n	58	n
Cc1nc(NC(=O)c2ccc(Cl)cc2)sc1Cc1ccc2c(c1)OCO2	n	u	n	n	u
SMILES	NS1 function inh	Pf growth 48h	CHX counter	Shiga toxin inh	Pf growth 96h
O=C(O)C1CC=CCC1C(=O)Nc1cccc([N+](=O)[O-])c1 (centres undefined)	n	n	n	n	n
Cc1nn(C(=O)Cn2ccc([N+](=O)[O-])n2)c(C)c1Br	n	n	n	n	n
COC(=O)c1c(NC(=O)C2COc3ccccc3O2)sc2c1CCN(C(C)=O)C2 (centres undefined)	n	u	n	n	u
O=C(Nc1ccc(Cl)cn1)c1ccc([N+](=O)[O-])o1	n	u	45	119	n
CSCC[C@H](NC(=O)[C@H](CC(C)C)N1CCC(NC(=O)[C@@H](NC(=O)[C@H](Cc2ccccc2)NC(=O)[C@H](CO)NC(=O)[C@H](CC(=O)O)NC(=O)[C@@H](N)CCCCN)C(C)C)C1=O)C(N)=O (some centres undefined)	x	x	n	n	x
Cn1cnnc1SCC(=O)Nc1cc(S(=O)(=O)N2CCCCCC2)ccc1Cl	n	n	n	n	u
CNc1ncc(C(=O)c2ccccc2)s1	n	n	41	70	n
Cc1occc1C(=O)Nc1cccc(Cl)c1Cl	n	n	24.4	n	n
CC(C)(C)n1nnnc1C(c1cccs1)N(Cc1cccnc1)Cc1ccccc1Cl (centres undefined)	n	2.9µM	n	n	n
COc1cccc(C2CC(c3ccc(C)cc3)=NN2C(=O)c2ccccc2F)c1OC (centres undefined)	n	5.2µM	n	n	4.1µM
CCOC(=O)c1ccc(C(=O)OCC)nc1	n	n	16	35	n
O=C(CCN1C(=O)S/C(=C\c2ccccc2)C1=O)N1CCCCC1	n	n	27	75	n
Cc1cc(C)c(S(=O)(=O)Nc2ccccc2C(=O)N2CCOCC2)c(C)c1	n	u	n	n	n
COc1ccccc1C(=O)Nc1ccnn1C1CCN(C)CC1	n	n	n	n	n
CC(=O)Nc1ccccc1NC(=O)c1ccc(C)c(C)c1	n	n	n	n	n
Cc1ccn2cc(-c3cccc(NC(=O)c4cccs4)c3)nc2c1	x	n	22	n	u
O=C(CCOc1ccccc1)Nc1ccccc1	n	n	27.2	n	11.7µM
Cc1ccnc(N2C(=O)c3ccccc3C2Nc2ccccc2Cl)c1 (centres undefined)	n	u	n	29	u
CN(C)CCCNC(=O)C(=O)NCC(c1cccs1)S(=O)(=O)c1ccc(F)cc1 (centres undefined)	x	n	x	x	n
CCC(=O)N1N=C(c2ccc(C)cc2)CC1c1ccco1 (centres undefined)	n	n	n	n	n
COC(=O)c1c(NC(=O)CCC(=O)O)sc(Cc2ccccc2)c1C	n	11.7µM	n	n	n
COC(c1ccccc1)c1nnc(CCC(=O)NC2CCCCC2)o1 (centres undefined)	n	n	17.3	n	n
Cc1ccc(C)c(N2CCN(C(=O)CCCn3ncn4c(cc5occc54)c3=O)CC2)c1	n	n	n	n	n
O=C(/C=C/c1cccc2ccccc12)N1CCOCC1	n	n	32.3	85.6	n
Cc1cccc(NC(=O)c2cc3c(s2)-c2c(C)cccc2OC3)n1	n	n	10.5	n	n
SMILES	NS1 function inh	Pf growth 48h	CHX counter	Shiga toxin inh	Pf growth 96h
CN(CC(=O)Nc1ccccc1Cl)C(=O)Cn1nnc(-c2ccc(F)cc2)n1	x	n	x	x	n
CS(=O)(=O)c1ccc(C(=O)N2CCN(C(=O)c3ccco3)CC2)cc1	x	n	x	x	n
Cc1ccc(S(=O)(=O)N(C)C)cc1NC(=S)NC1CCCC(C)C1C (centres undefined)	n	n	n	n	u
CN1CCN(C(=O)CN2C(=O)NC(C)(c3ccc4ccccc4c3)C2=O)CC1 (centres undefined)	x	n	x	x	u
CN(C)c1ccc(/C=N/NC(=O)CNC(=O)c2ccncc2)cc1	n	n	n	n	n
O=C(C1=C(c2ccccc2)C(=O)c2ccccc2C1=O)c1ccccc1	n	1.47µM	n	n	n
CCN(CC)c1ccc(S(=O)(=O)N2CCOCC2)cc1NC(=O)CN1C(=O)NC2(CCC(C)CC2)C1=O (centres undefined)	x	u	x	x	13.1µM
Cc1ccc(S(=O)(=O)NC(CC(C)C)C(=O)N2CCC(C)CC2)cc1 (centres undefined)	n	n	n	n	u
